Measured values published in PubChem BioAssay (Tox21).
Calls of active or inactive are those of the source. Where a call stands in place of a potency, no number is given. Calls come from the whole dose curve; as a rule, active = well fitted inhibition curve with a large enough effect in the repeat runs (not every such curve was filed as active); inconclusive = weak or mixed curves; inactive = flat fitted curve, though single readings scatter.

These molecules were tested against Thyrotropin-releasing hormone receptor (Homo sapiens) (UniProt P34981) (assay: qHTS assay to identify small molecule antagonists of the thyrotropin-releasing hormone receptor (TRHR) signaling pathway (AID 1346877)). Details: TRHR-HEK293, TRH-induced calcium fluorescence, antagonist mode; series mostly up to 51.3 µM.
Chain of Thyrotropin-releasing hormone receptor (Homo sapiens) (P34981 whole entry, looked up): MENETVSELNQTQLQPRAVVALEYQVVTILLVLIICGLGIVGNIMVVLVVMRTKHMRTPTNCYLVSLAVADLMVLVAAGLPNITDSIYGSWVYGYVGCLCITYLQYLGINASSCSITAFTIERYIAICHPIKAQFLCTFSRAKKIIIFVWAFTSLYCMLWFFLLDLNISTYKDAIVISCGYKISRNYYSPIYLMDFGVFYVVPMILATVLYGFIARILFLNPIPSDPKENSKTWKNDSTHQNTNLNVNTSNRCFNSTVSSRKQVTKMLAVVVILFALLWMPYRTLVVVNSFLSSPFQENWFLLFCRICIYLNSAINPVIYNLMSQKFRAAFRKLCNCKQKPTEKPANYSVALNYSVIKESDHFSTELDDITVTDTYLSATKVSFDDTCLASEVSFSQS
Excerpt: National Center for Advancing Translational Sciences [NCATS]
NIH Chemical Genomics Center [NCGC]
U.S. Environmental Protection Agency [EPA]
National Institutes of Environmental Health Sciences [NIEHS]
National Toxicology Program [NTP]
U.S. Food and Drug Administration [FDA]
Thyrotropin-releasing hormone (TRH) receptor (TRHR) is a G-protein-coupled receptor which binds the tripeptide thyrotropin releasing hormone. TRHR is found in the brain and, when bound by TRH, acts (through phospholipase C) to increase intracellular inositol trisphosphate. It plays a crucial role in the anterior pituitary where it controls the synthesis and secretion of thyroid stimulating hormone and prolactin. The TRHR-Hek293 assay is a cell-based assay, and it has the potential to screen G protein-coupled receptors. A compound/drug can either activate (agonist) or suppress (antagonist) GPCRs that can be monitored by levels of intracellular calcium. In this assay, the Tox21 10K compound library was screened to identify potential TRHR antagonists.
Tox21 Assay Protocol Summary:
The TRHR-Hek293 cells were dispensed at 1500cells/4uL/well in 1536-well black-clear bottom plates using a Multidrop dispenser. After the assay plates were incubated at a 37 C/5% CO2 incubator for 18 hours, 4 uL of Dye-Loading Solution was added to each well. The plates were incubated at 37 C for 2 hours. For agonist mode, 23 nL of compounds dissolved in DMSO, positive controls or DMSO only was transferred to the assay plate by a pin tool. The fluorescence intensity in the plates was measured using FDSS 7000EX kinetic plate reader for 3 min at 1 sec intervals. For antagonist mode, 23 nL of compounds dissolved in DMSO, positive controls or DMSO only was transferred to the assay plate by a pin tool. After 5 min incubation at room temperature, 1 uL of TRH was added on the top of the cell/compound mixtures to achieve a final agonist concentration of 1 nM. The fluorescence intensity in the plates was measured using FDSS 7000EX kinetic plate reader for 3 min at 1 sec intervals. Each test compound was measured at 15 concentrations and in triplicates.

Compound | Potency
Brc1nc2ccccc2s1 | inactive
Nc1cc(Cl)c(N)c(Cl)c1 | inactive
C[C@]12CC[C@@H]3c4ccc(O)cc4CC[C@H]3[C@@H]1CC[C@H]2O | inactive
CCC(Cc1c(I)cc(I)c(N)c1I)C(=O)O (stereo not given) | inactive
C1CN(SSN2CCOCC2)CCO1 | inactive
C=CCCCCCCCCCC | inactive
C=CCNCC=C | inactive
O=C(O)CCCC(=O)O | inactive
CC(=O)Nc1ccc2c(c1)Cc1cc(NC(C)=O)ccc1-2 | inactive
CCCCCC1C(=O)CCC1CC(=O)OC (stereo not given) | inactive
CC/C=C\C/C=C\C/C=C\CCCCCCCC(=O)O | inactive
Nc1cc([N+](=O)[O-])ccc1C(=O)O | inactive
CC(C)=CCO | inactive
CCCOCCO | inactive
COc1ccc(-c2coc3cc(O)cc(O)c3c2=O)cc1 | inactive
O=[Se](O)O | inactive
O=C(O)CCCCCCCCCCCC(=O)O | inactive
Cc1ccc(C(C)(C)C)cc1 | inactive
Oc1ccc(C(c2ccc(O)cc2)C(Cl)(Cl)Cl)cc1 | inactive
C/C=C/C(=O)N(CC)c1ccccc1C | inactive

Compound | Potency
NCCS(=O)(=O)O | inactive
Cc1ccc2c(c1)C(=O)OC2=O | inactive
C=CN1CCCC1=O | inactive
CC/C(=C(/CC)c1ccc(O)cc1)c1ccc(O)cc1 | inactive
CC(C)[N+](C)(CCOC(=O)C1c2ccccc2Oc2ccccc21)C(C)C | inactive
C[C@]12CC[C@@H]3c4ccc(O)cc4CC[C@H]3[C@@H]1CC[C@@H]2O | inactive
Cc1ccc(C)c(O)c1 | inactive
C=C1C[C@H]2[C@@H]3C=C(C)C4=CC(=O)CC[C@]4(C)[C@H]3CC[C@]2(C)[C@@]1(OC(C)=O)C(C)=O | inactive
CC1(C)NC(=O)N(c2ccc([N+](=O)[O-])c(C(F)(F)F)c2)C1=O | inactive
OCCNCCO | inactive
Nc1ccc2c(O)cc(S(=O)(=O)O)cc2c1 | inactive
CC(=O)Oc1c(C)c(C)c2c(c1C)CC[C@@](C)(CCC[C@H](C)CCC[C@H](C)CCCC(C)C)O2 | inactive
Cc1ccc(S(=O)(=O)O)cc1C | inactive
CN(C)CCCN1c2ccccc2Sc2ccc(Cl)cc21 | inactive
C=C[C@H]1CN2CC[C@H]1C[C@@H]2[C@@H](O)c1ccnc2ccc(OC)cc12 | inactive
OC[C@H]1O[C@@H]2O[C@H]3[C@H](O)[C@@H](O)[C@@H](O[C@H]4[C@H](O)[C@@H](O)[C@@H](O[C@H]5[C@H](O)[C@@H](O)[C@@H](O[C@H]6[C@H](O)[C@@H](O)[C@@H](O[C@H]7[C@H](O)[C@@H](O)[C@@H](O[C@H]1[C@H](O)[C@H]2O)O[C@@H]7CO)O[C@@H]6CO)O[C@@H]5CO)O[C@@H]4CO)O[C@@H]3CO | inactive
O=C(CCCN1CCC(O)(c2ccc(Cl)cc2)CC1)c1ccc(F)cc1 | inactive
c1ccc2c(c1)[nH]c1ccccc12 | inactive
CC1=CC(C)(C)Nc2ccccc21 | inactive
NCCOCCO | inactive
